Structures are written as SMILES. “And” between values parts separate entries of the source, which are not always exact repeats. Identical values can stand only once. Records with an inconclusive call do not appear. The source holds several records for some structures; these can differ, active in one and inactive in another. The source made the active and inactive calls. The calls were made as follows, unless noted: active = hit-call score of the fitted dose curve at least 0.9, where 1 is the maximum; inactive = score below 0.9.

One may read the AC50 as the concentration giving half of the maximal activity seen.

The target in experiment [1] is Nuclear respiratory factor 1 (Homo sapiens) (UniProt Q16656). Nature of the experiment: ATG_NRF1_CIS: Attagene CIS-FACTORIAL HepG2 Assay for human Nuclear Respiratory Factor 1 (NRF1) Orphan Gene (AID 2282987). Conditions: HepG2 NRF1 cis-element reporter, Attagene multiplex; actives raise or lower the signal. The gist of the method: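 Human hepatoma HepG2 cells carrying transfected promoter-regulated reporter units were incubated with test chemicals for 24 h. Reporter transcripts were measured by RT-PCR plus capillary electrophoresis, and endpoints derived by bidirectional fitting with DMSO as baseline.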
Chain of Nuclear respiratory factor 1 (Homo sapiens) (Q16656 whole entry, looked up): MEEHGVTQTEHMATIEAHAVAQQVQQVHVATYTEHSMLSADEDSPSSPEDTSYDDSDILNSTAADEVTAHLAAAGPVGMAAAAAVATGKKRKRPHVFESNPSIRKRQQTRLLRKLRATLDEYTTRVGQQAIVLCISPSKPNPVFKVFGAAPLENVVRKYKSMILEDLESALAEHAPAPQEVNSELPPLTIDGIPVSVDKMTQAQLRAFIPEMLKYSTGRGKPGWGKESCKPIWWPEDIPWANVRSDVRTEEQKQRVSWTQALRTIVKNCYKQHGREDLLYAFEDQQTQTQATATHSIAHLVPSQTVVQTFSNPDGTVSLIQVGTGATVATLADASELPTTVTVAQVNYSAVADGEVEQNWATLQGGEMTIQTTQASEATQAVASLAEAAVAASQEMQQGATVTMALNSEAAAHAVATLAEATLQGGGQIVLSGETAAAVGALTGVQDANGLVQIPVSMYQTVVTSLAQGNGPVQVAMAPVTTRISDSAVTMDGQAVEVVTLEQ

The nature of experiment [2]: ATG_NFI_CIS: Attagene CIS-FACTORIAL HepG2 Assay for human Nuclear Factor I (NFI) (AID 2282989). Conditions: HepG2 cis-regulatory reporter, NFI response element transcription; actives raise or lower the signal. The procedure, abridged:
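Endogenous TF activity in HepG2 cells transiently transfected with cis-element-driven multiplexed reporter units, read 24 h after dosing. Reporter mRNA quantified by RT-PCR, 6-FAM labelling, HpaI digestion and capillary electrophoresis; bidirectional fit versus DMSO.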

In experiment [3] the target is Myc proto-oncogene protein (Homo sapiens) (UniProt P01106). In words: ATG_Myc_CIS: Attagene CIS-FACTORIAL HepG2 Assay for human Myelocytomatosis (Myc) Proto-Oncogene Transcription Factor (AID 2282990). Conditions: HepG2, Attagene cis-reporter transcription factor activity; actives raise or lower the signal. The procedure, abridged:
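Cells of the HepG2 human liver line bear multiple cis-driven reporter transcription units. Reporter mRNA after 24 h exposure is reverse-transcribed, amplified, labelled and resolved by capillary electrophoresis, with gain- or loss-of-signal fitting relative to DMSO.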

The nature of experiment [4]: ATG_NRF2_ARE_CIS: Attagene CIS-FACTORIAL HepG2 Assay for human Nuclear Factor Erythroid 2 Related Factor 2 (NFR2) response to Antioxidant Response Elements (ARE) (AID 2282992).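 As to AC50: reporter mRNA level measured by RT-PCR and capillary electrophoresis fluorescence.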 Conditions: HepG2 Attagene ARE/NRF2 reporter, transcription factor activity; actives raise or lower the signal. The gist of the method:
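Cis-factorial assay: transfected HepG2 reporter library, 24 h dosing, mRNA readout via RT-PCR/CE; DMSO-referenced bidirectional analysis.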

A short description of experiment [5]: ATG_Oct_MLP_CIS: Attagene CIS-FACTORIAL HepG2 Assay for human Octamer-Binding Transcription Factor (Oct) (AID 2282993). Conditions: HepG2 Attagene cis-factorial Oct reporter, mRNA; actives raise or lower the signal. The procedure, abridged:
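HepG2 cells transiently transfected with cis-element-driven reporter transcription units (endogenous TF activity); 24 h compound exposure. Reporter mRNA quantified by RT-PCR, 6-FAM labelling, HpaI digestion and capillary electrophoresis; bidirectional fit versus DMSO baseline.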

Experiment [6] deals with Cellular tumor antigen p53 (Homo sapiens) (UniProt P04637). Nature of the experiment: ATG_p53_CIS: Attagene CIS-FACTORIAL HepG2 Assay for human p53 Transcription Factor (AID 2282994). Conditions: HepG2 p53 cis-element reporter, Attagene mRNA; actives raise or lower the signal. The procedure, abridged:
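Using HepG2 hepatoma cells carrying cis-acting multiplexed reporters, mRNA induction is detected after a 24 h exposure. Gain- and loss-of-signal responses are fitted relative to DMSO-treated cells.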

For experiment [7], the target named is human Peroxisome Proliferator-activated Receptor delta (PPARd), PPARD (gene 5467) (UniProt Q03181). Nature of the experiment: ATG_PPARd_TRANS: Attagene TRANS-FACTORIAL HepG2 Assay for human Peroxisome Proliferator-activated Receptor delta (PPARd) (AID 2283002; active = hit-call score of the fitted dose curve at least 0.9, where 1 is the maximum). The gist of the method:
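Cell-based TRANS reporter: HepG2, transient MRTU transfection, 24 h exposure. Readout = reporter mRNA (RT-PCR/CE, 6-FAM). Gain-of-signal fit vs DMSO control.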

The target of experiment [8] is Peroxisome proliferator-activated receptor gamma (Homo sapiens) (UniProt P37231). Nature of the experiment: ATG_PPARg_TRANS: Attagene TRANS-FACTORIAL HepG2 Assay for human Peroxisome Proliferator-activated Receptor-gamma (PPARg) (AID 2283007; active = hit-call score of the fitted dose curve at least 0.9, where 1 is the maximum). The gist of the method:
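Human hepatoma HepG2, transient MRTU transfection, 24 h treatment. mRNA reporter signal by RT-PCR plus capillary electrophoresis, fluorescence detection; fitted for increase over DMSO negative control.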

Experiment [9] has as its target Nuclear receptor subfamily 1 group I member 2 (Homo sapiens) (UniProt O75469). In words: ATG_PXR_TRANS: Attagene TRANS-FACTORIAL HepG2 Assay for human Pregnane X Receptor (PXR) (AID 2283008; active = hit-call score of the fitted dose curve at least 0.9, where 1 is the maximum). The gist of the method: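 Fluorescence intensity of FAM-labelled, HpaI-digested reporter amplicons, separated by capillary electrophoresis, quantifies induction. HepG2 cells with PXR-Gal4 trans-reporter system were exposed 24 h; DMSO defines baseline.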

The nature of experiment [10]: ATG_NF_kB_CIS: Attagene CIS-FACTORIAL HepG2 Assay for human Nuclear Factor Kappa B (NF-kB) (AID 2282991). Conditions: HepG2 Attagene cis-factorial NF-kB reporter mRNA; actives raise or lower the signal. The procedure, abridged: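 Multiplexed cis-reporter assay in transiently transfected HepG2. 24 h treatment; RNA isolated, RT-PCR, labelled fragments resolved by CE. DMSO baseline.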

Experiment [11] can be described thus: BSK_3C_TissueFactor: BioMAP Diversity Plus: 3C Assay for Tissue Factor Biomarker Activity (AID 2282997). Conditions: BioMAP 3C HUVEC, tissue factor biomarker readout; actives raise or lower the signal. The gist of the method: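 Human vascular primary cells (umbilical vein endothelium) received test chemical; Tissue Factor was determined by ELISA at 24 h, and both gain and loss of signal versus DMSO were fitted.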

A short description of experiment [12]: BSK_3C_uPAR: BioMAP Diversity Plus: 3C Assay for Urokinase-type plasminogen activator receptor (uPAR) Biomarker Activity (AID 2282998). Conditions: BioMAP 3C HUVEC, uPAR biomarker ELISA; actives raise or lower the signal. The gist of the method: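 Primary human umbilical vein endothelial cells, 3C system; surface uPAR measured by ELISA 24 h after dosing. Cytotoxicity via SRB total protein in parallel cultures; bidirectional fit against DMSO.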
For orientation: An ELISA detects its analyte on a solid surface through an enzyme-linked reagent.

A short description of experiment [13]: BSK_4H_Eotaxin3: BioMAP Diversity Plus: 4H Assay for Eotaxin 3 Biomarker Activity (AID 2283000).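 As to outcome: CCL26 protein level quantified by ELISA in parallel with SRB cytotoxicity check.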 Conditions: primary human endothelial cells (HUVEC); actives raise or lower the signal. The procedure, abridged:
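Readout is Eotaxin-3 (CCL26) level by ELISA in primary human umbilical vein endothelial cells harvested 24 h after chemical exposure; activity fitted in both directions against DMSO control.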

Read-out in experiment [14]: Intercellular Adhesion Molecule 1 (ICAM1), ICAM1 (gene 3383)
Nature of the experiment: BSK_3C_ICAM1: BioMAP Diversity Plus: 3C Assay for Intercellular Adhesion Molecule 1 (ICAM1) Biomarker Activity (AID 2283003). Conditions: primary human endothelial cells (HUVEC); actives raise or lower the signal. The gist of the method:
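HUVEC primary cells stimulated under 3C conditions; ICAM1 measured by ELISA 24 h after compound dosing. Curves fitted bidirectionally against the DMSO baseline. Overt cytotoxicity checked by SRB staining of parallel cultures.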

Experiment [15] can be described thus: BSK_3C_Proliferation: Cell Proliferation Assessment in the BioMAP Diversity Plus: 3C Assay (AID 2283006).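 Also: potency may reflect either rise or fall in cell number versus DMSO.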 Conditions: primary human endothelial cells (HUVEC). The procedure, abridged: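 Subconfluent HUVEC (3C system) cultured with chemical; relative cell number read at 48 h by sulforhodamine B total-protein staining (0.1% SRB after 10% TCA fixation, 560 nm). Bidirectional fit relative to DMSO.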

Experiment [16] deals with human Retinoic Acid Receptor beta (RARb), RARB (gene 5915) (UniProt P10826). In words: ATG_RARb_TRANS: Attagene TRANS-FACTORIAL HepG2 Assay for human Retinoic Acid Receptor beta (AID 2283004; active = hit-call score of the fitted dose curve at least 0.9, where 1 is the maximum). The gist of the method: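 Readout is reporter mRNA induction: RNA reverse-transcribed, PCR-amplified, FAM-labelled, HpaI-cut and resolved by capillary electrophoresis. Transiently transfected HepG2 cells carrying exogenous NR–Gal4 chimeras were dosed for 24 h; activity fitted upward relative to DMSO.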
Chain of human Retinoic Acid Receptor beta (RARb), RARB (gene 5915) (P10826 whole entry, looked up, the tested form may be a part): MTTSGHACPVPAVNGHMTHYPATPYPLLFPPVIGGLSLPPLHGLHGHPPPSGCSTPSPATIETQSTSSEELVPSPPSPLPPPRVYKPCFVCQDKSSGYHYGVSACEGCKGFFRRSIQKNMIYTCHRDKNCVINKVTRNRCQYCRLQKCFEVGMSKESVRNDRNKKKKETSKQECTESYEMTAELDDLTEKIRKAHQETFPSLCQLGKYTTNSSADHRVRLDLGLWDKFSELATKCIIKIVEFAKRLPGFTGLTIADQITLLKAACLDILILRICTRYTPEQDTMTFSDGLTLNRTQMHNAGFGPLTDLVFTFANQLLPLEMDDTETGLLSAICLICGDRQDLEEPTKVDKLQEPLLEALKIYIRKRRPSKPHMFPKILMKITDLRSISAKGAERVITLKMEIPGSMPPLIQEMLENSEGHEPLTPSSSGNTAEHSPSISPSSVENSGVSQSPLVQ

Experiment [17] concerns the target Retinoic acid receptor alpha (Homo sapiens) (UniProt P10276). Nature of the experiment: ATG_RARa_TRANS: Attagene TRANS-FACTORIAL HepG2 Assay for human Retinoic Acid Receptor alpha (RARa) (AID 2283005; active = hit-call score of the fitted dose curve at least 0.9, where 1 is the maximum). The procedure, abridged:
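Reporter transcripts, measured by RT-PCR with fluorescent labeling and capillary electrophoresis after 24 h dosing, reflect activity of an exogenous human RARa–GAL4 fusion in transiently transfected HepG2. Fitted for increase relative to DMSO.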

The target of experiment [18] is human Retinoic Acid Receptor gamma (RARg), RARG (gene 5916) (UniProt P13631). Nature of the experiment: ATG_RARg_TRANS: Attagene TRANS-FACTORIAL HepG2 Assay for human Retinoic Acid Receptor gamma (RARg) (AID 2283009; active = hit-call score of the fitted dose curve at least 0.9, where 1 is the maximum). The procedure, abridged:
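HepG2 transiently transfected with GAL4-UAS reporter units and chimeric NR-Gal4 constructs; 24 h compound exposure. Reporter mRNA quantified by RT-PCR, FAM labeling, HpaI digestion and capillary electrophoresis; gain-of-signal versus DMSO.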

The target in experiment [19] is human Peroxisome Proliferator-activated Receptor alpha (PPARa), PPARA (gene 5465) (UniProt Q07869). In words: ATG_PPARa_TRANS: Attagene TRANS-FACTORIAL HepG2 Assay for human Peroxisome Proliferator-activated Receptor alpha (PPARa) (AID 2283001; active = hit-call score of the fitted dose curve at least 0.9, where 1 is the maximum). The procedure, abridged: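 Read-out is fluorescence of reporter cDNA fragments resolved by capillary electrophoresis after RT-PCR. Human HepG2 liver cells carried transfected PPARa-Gal4 chimera and GAL4-UAS reporter units, treated 24 h; activity scored as increase over DMSO.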
Chain of human Peroxisome Proliferator-activated Receptor alpha (PPARa), PPARA (gene 5465) (Q07869 whole entry, looked up, the tested form may be a part): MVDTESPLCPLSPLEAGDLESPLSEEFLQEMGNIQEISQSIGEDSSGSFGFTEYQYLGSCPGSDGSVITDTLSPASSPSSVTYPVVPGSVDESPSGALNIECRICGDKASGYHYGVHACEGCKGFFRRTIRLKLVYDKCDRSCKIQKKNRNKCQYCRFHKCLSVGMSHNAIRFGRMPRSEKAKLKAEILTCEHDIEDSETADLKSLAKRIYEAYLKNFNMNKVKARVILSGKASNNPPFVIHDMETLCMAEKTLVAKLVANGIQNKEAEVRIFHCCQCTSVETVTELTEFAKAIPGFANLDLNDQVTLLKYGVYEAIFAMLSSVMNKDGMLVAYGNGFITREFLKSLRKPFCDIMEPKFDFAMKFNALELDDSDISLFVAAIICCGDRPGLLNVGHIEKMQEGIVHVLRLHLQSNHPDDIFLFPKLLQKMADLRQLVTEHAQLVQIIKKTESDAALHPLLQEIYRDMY

Chain of Peroxisome proliferator-activated receptor gamma (Homo sapiens) (P37231 whole entry, looked up): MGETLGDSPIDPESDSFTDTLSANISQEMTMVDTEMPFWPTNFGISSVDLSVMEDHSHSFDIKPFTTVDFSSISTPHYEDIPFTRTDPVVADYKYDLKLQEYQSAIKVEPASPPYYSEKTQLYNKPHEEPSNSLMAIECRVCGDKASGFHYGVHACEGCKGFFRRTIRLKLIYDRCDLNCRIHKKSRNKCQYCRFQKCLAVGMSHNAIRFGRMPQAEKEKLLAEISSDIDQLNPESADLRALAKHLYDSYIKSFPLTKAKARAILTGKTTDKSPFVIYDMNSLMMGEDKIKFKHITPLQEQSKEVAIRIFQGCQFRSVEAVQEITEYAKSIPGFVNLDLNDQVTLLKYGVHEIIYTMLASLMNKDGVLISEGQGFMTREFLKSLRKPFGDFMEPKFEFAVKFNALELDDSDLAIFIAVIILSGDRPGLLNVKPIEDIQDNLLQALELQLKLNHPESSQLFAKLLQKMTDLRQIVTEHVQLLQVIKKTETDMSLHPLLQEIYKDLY
Chain of Myc proto-oncogene protein (Homo sapiens) (P01106 whole entry, looked up): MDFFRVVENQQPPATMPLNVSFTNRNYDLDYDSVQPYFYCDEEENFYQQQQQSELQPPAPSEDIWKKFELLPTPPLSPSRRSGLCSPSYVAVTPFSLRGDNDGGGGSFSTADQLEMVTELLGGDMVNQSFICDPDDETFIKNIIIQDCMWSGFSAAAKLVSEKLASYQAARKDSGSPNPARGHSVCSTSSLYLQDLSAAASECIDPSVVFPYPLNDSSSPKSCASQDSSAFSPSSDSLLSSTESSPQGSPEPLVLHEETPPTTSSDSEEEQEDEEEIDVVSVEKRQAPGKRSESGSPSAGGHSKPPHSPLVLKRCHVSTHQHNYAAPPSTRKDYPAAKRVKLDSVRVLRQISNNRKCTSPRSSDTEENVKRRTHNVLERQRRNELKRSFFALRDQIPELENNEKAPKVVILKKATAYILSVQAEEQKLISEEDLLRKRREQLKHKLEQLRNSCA
Chain of Nuclear receptor subfamily 1 group I member 2 (Homo sapiens) (O75469 whole entry, looked up, the tested form may be a part): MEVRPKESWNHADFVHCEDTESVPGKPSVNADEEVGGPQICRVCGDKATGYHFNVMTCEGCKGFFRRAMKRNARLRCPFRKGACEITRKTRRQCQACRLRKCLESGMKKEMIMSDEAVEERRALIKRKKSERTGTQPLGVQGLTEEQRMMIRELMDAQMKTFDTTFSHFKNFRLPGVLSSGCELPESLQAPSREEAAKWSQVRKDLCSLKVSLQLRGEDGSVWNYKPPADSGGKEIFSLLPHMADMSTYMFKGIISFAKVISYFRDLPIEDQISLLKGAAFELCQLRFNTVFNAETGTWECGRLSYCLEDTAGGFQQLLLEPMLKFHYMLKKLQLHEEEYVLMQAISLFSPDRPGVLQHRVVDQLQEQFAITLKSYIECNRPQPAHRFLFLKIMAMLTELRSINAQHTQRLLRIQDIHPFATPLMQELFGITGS
Chain of human Peroxisome Proliferator-activated Receptor delta (PPARd), PPARD (gene 5467) (Q03181 whole entry, looked up): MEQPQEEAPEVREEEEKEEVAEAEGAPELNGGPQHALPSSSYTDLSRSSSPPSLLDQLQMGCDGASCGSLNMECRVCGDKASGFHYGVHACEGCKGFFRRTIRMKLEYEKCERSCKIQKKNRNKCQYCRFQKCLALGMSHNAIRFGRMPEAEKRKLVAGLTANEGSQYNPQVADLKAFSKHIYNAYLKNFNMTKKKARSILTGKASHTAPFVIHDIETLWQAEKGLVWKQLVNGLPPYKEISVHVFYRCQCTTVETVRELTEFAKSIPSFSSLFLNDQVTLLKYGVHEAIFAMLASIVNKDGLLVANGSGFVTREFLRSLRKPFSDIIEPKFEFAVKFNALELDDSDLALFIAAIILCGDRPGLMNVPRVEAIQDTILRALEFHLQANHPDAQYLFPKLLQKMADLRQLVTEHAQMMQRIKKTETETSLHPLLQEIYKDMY
Chain of Cellular tumor antigen p53 (Homo sapiens) (P04637 whole entry, looked up): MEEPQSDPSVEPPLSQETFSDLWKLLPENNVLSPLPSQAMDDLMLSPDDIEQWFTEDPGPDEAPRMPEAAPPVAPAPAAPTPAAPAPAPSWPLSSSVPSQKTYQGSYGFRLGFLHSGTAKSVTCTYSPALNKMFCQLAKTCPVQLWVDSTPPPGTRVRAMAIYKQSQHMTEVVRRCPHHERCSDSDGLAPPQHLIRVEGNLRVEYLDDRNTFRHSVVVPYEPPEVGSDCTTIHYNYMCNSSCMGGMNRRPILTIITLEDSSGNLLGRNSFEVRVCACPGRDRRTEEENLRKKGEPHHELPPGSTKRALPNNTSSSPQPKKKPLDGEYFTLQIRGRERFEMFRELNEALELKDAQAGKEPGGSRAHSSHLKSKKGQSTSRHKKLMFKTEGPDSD
Chain of Retinoic acid receptor alpha (Homo sapiens) (P10276 whole entry, looked up, the tested form may be a part): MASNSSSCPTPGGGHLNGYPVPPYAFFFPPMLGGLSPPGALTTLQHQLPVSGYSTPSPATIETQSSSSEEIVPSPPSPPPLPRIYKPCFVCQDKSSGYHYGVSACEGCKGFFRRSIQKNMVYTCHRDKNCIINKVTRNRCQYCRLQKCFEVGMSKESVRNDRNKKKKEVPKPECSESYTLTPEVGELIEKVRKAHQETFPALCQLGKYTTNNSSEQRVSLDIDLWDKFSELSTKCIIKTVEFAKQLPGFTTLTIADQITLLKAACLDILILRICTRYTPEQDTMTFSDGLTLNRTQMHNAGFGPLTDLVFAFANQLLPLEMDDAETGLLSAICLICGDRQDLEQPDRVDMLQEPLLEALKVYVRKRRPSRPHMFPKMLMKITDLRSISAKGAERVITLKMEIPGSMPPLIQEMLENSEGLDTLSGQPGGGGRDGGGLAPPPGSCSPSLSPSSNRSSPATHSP
Chain of human Retinoic Acid Receptor gamma (RARg), RARG (gene 5916) (P13631 whole entry, looked up, the tested form may be a part): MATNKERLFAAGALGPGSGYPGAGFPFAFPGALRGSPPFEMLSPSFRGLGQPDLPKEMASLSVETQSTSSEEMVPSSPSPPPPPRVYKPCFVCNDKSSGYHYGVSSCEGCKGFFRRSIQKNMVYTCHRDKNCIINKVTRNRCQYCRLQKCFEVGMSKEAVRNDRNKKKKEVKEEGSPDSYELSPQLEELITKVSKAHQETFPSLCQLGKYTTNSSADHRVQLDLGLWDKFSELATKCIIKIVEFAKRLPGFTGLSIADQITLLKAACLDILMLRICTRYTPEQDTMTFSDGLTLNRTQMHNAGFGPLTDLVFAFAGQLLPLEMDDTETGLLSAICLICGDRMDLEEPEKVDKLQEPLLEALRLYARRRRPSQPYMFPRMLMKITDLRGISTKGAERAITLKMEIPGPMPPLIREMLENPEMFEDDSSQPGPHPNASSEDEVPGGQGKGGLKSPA

For `CN(C)Cc1ccccc1O`, the outcome in experiment [1], in experiment [2], in experiment [3], in [4], in experiment [6] and in experiment [7] was inactive. Further, the call in experiment [8] and in experiment [9] was inactive. Besides, the concentration at half-maximal activity (AC50) in [5] is 179 µM (active).

In the case of `N=C(N)C(F)(F)C(F)(F)C(F)(F)C(F)(F)C(F)(F)C(F)(F)C(F)(F)F`, the result in experiment [1], in experiment [3], in experiment [10], in experiment [11], in [12] and in [14] was inactive. In addition, the result in experiment [8] and in experiment [9] was inactive. Besides, the half-maximal activity concentration (AC50) in [4] is 125 µM (active); in experiment [13] it was 36.8 µM (active) and 30 µM (active); in experiment [15], 50.7 µM (active) and 24.7 µM (active).

As to `O=C(Cl)C(F)(F)C(F)(F)C(F)(F)C(F)(F)C(F)(F)C(F)(F)C(F)(F)C(F)(F)F`, the outcome in [1], in experiment [3], in experiment [10], in experiment [11], in [12] and in experiment [13] was inactive. The outcome in experiment [7], in experiment [14], in [16], in [17] and in experiment [18] was inactive. For the same molecule, the AC50 in experiment [4] is 15.8 µM (active); in experiment [5], 47.1 µM (active); in experiment [11], 53.4 µM (active); in experiment [12], 30 µM (active) and 46 µM (active); in experiment [13], 42.9 µM (active) and 30 µM (active); in [15], 44.9 µM (active) and 53.1 µM (active) and 54.2 µM (active). Besides, the half-maximal activity concentration (AC50) in experiment [8] is 25.2 µM (active); in experiment [9] it was 54.5 µM (active).

On to `O=S(=O)(O)c1ccc2ccccc2c1`, for which the molecule was called inactive in experiment [1], in experiment [3], in [10], in [4], in experiment [5] and in experiment [19]. Further, the molecule was classed as inactive in experiment [7], in experiment [8] and in experiment [9]. For the same molecule, in experiment [9], the AC50 is 21 µM (active).

The record behind these values is PubChem BioAssay (EPA / NIEHS).
